Inconclusive results are not listed. Activity calls are given as the source filed them. Unless noted, calls follow the shape of the dose curve; as a rule, active = well fitted curve in the direction sought with a large enough effect in the repeat runs; inconclusive = weak or mixed curves; inactive = no such curve, though single readings can be large; an effect the other way counts as inactive or inconclusive.
Key:
[1] = qHTS assay for small molecule agonists of the p53 signaling pathway (AID 651631; calls by dose curve; also: nearly all actives have a fitted effect of over 15% in size)
Procedure, shortened: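 HCT-116 cells carrying a stable p53 response element–beta-lactamase reporter were plated, rested 5 h at 37 °C, then exposed to compound in DMSO for 16 h at 37 °C; reporter activity was read as FRET substrate fluorescence after 2 h at room temperature.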

[2] = qHTS assay for small molecules that induce genotoxicity in human embryonic kidney cells expressing luciferase-tagged ATAD5 (AID 651632); also: nearly all actives have a fitted effect of over 15% in size
Procedure, shortened: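 A rise in luciferase signal from ATAD5-tagged HEK293T cells marks genetic stress. Cells were exposed to compounds for 16 hr at 37C, 5% CO2, then luciferase was quantified after a 30 min room-temperature incubation with Amplite.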

[3] = qHTS assay for small molecule agonists of the p53 signaling pathway - cell viability (AID 651633; calls by dose curve; also: series mostly up to about 83 µM; nearly all actives have a fitted effect of over 30% in size)
Procedure, shortened: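 Viability counter-read: CellTiter-Glo luminescence (30 min, room temperature) in the same p53RE-bla plates. These plates had been exposed to compounds for 16 h at 37 C.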

[4] = qHTS assay for small molecules that induce genotoxicity in human embryonic kidney cells expressing luciferase-tagged ATAD5 - cell viability (AID 651634; calls by dose curve; also: nearly all actives have a fitted effect of over 25% in size)
Procedure, shortened: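 Cytotoxicity counter-readout: after 15.5 hr compound treatment at 37C, live-cell protease activity in ATAD5-luciferase HEK293T cells measured by CellTiter-Fluor fluorescence, 30 min development at 37C.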

[5] = qHTS assay for small molecule disruptors of the mitochondrial membrane potential - cell viability (AID 720634; calls by dose curve;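 also: human HepG2 liver cancer cells; series mostly up to about 83 µM; nearly all actives have a fitted effect of over 20% in size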)
Procedure, shortened: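 Cytotoxicity was quantified from ATP content by CellTiter-Glo luminescence in the same wells as the MMP dye read-out. HepG2 (2,000 cells/well) were plated overnight and exposed to compounds for 1 hr at 37 C.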

[6] = qHTS assay for small molecule disruptors of the mitochondrial membrane potential (AID 720635)
Procedure, shortened: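 Mitochondrial membrane potential tracked with Mito-MPS dye, red aggregates (ex 540/em 590 nm) against green monomers (ex 490/em 535 nm). Compound treatment 1 hr at 37C, dye 30 min in HepG2.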

[7] = qHTS assay to test for compound auto fluorescence at 590 nm (red) in HepG2 cells (AID 720674)
Procedure, shortened: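 1 hr compound incubation on HepG2 cells, 37 C, 5% CO2; plate read ex 540 nm / em 590 nm; intensities reported as Rose Bengal sodium equivalents.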

[8] = qHTS assay to test for compound auto fluorescence at 535 nm (green) in HepG2 cells (AID 720675)
[9] = qHTS assay to test for compound auto fluorescence at 460 nm (blue) in HEK293 cells (AID 720678)
Procedure, shortened: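 HEK293 cells (2,000 per well, medium with 10% dialyzed FBS) attached for 4-5 hr at 37C, then received compound and stood overnight at 37C, 5% CO2. Blue fluorescence was read at Ex/Em 405/460 nm and expressed relative to triamterene.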

[10] = qHTS assay to test for compound auto fluorescence at 590 nm (red) in HEK293 cells (AID 720679)
Procedure, shortened: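 HEK293 cells (2,000/well, medium with 10% dialyzed FBS) attached for 4-5 hr at 37C, received 23 nL compound and were incubated overnight at 37C, 5% CO2. Red fluorescence was then read at 540/590nm Ex/Em, referenced to Rose Bengal sodium.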

[11] = qHTS assay to test for compound auto fluorescence at 460 nm (blue) in HEK293 cell free culture (AID 720681)
Procedure, shortened: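 Blue fluorescence (Ex 405/Em 460 nm, triamterene-equivalent) was read immediately after pin transfer of compound or DMSO into medium (DMEM, 10% FBS) without cells.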

[12] = qHTS assay to test for compound auto fluorescence at 535 nm (green) in HEK293 cell free culture (AID 720682)
Procedure, shortened: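 Read-out: 485/535 nm fluorescence intensity, calibrated against fluorescein. Medium only (DMEM + 10% FBS, no cells); test compound or DMSO vehicle added by pintool before plate reading.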

[13] = qHTS assay to test for compound auto fluorescence at 590 nm (red) in HEK293 cell free culture (AID 720683)
Procedure, shortened: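 Red-channel autofluorescence of compounds in culture medium (DMEM, 10% FBS), no cells, measured at 540/590 nm. Rose Bengal sodium is the reference fluorophore for equivalence.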

[14] = qHTS assay to test for compound auto fluorescence at 590 nm (red) in HepG2 cell free culture (AID 720684)
Procedure, shortened: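 Cell-free; medium MEM + 10% FBS; compound or DMSO added by pintool; read Ex 540/Em 590 nm; Rose Bengal sodium as red reference fluorophore.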

[15] = qHTS assay to test for compound auto fluorescence at 460 nm (blue) in HepG2 cell free culture (AID 720685)
Procedure, shortened: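 Cell-free plates of MEM plus 10% FBS received 23 nL compound or DMSO vehicle; blue-channel (405/460 nm) intensity scored against triamterene as reference fluorophore.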

[16] = qHTS assay to test for compound auto fluorescence at 535 nm (green) in HepG2 cell free culture (AID 720686)
[17] = qHTS assay to test for compound auto fluorescence at 460 nm (blue) in HepG2 cells (AID 720687)
Procedure, shortened: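 Blue-channel autofluorescence (Ex/Em 405/460 nm, triamterene-equivalent) was measured after 1 hr compound exposure at 37 C, 5% CO2. Cells were HepG2, plated overnight at 37 C in MEM plus 10% FBS.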

[18] = qHTS assay to test for compound auto fluorescence at 535 nm (green) in HEK293 cells (AID 720680)
[19] = biological target: Glucocorticoid receptor (Homo sapiens) (UniProt P04150); experiment: qHTS assay to identify small molecule agonists of the glucocorticoid receptor (GR) signaling pathway (AID 720691; active = well fitted activation curve with a large enough effect in the signal ratio in the repeat runs, not every such curve was filed as active; the % refers to the signal ratio)
Chain of Glucocorticoid receptor (Homo sapiens) (P04150 whole entry, looked up): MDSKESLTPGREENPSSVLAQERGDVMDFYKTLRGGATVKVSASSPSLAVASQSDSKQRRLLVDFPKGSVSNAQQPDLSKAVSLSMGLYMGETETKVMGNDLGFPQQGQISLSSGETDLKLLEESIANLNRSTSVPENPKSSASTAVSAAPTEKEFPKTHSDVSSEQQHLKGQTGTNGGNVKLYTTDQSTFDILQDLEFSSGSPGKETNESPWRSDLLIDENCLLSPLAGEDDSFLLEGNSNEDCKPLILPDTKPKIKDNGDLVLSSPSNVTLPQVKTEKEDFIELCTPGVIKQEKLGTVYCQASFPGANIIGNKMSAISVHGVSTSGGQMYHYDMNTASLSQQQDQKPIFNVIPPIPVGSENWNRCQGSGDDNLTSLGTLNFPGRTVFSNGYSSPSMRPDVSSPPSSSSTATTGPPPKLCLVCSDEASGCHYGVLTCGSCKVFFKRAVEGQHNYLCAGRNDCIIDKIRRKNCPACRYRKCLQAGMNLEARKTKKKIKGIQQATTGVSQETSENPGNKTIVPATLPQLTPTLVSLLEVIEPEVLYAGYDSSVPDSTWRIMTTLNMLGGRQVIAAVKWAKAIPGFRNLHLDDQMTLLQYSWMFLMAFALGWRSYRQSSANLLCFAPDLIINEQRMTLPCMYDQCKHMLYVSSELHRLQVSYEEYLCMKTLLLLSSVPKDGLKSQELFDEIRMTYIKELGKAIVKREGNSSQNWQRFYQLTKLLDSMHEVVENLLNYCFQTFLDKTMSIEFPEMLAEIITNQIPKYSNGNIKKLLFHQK
Procedure, shortened: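 Agonist-mode qHTS in HeLa cells stably expressing a glucocorticoid-response-element beta-lactamase reporter. Fluorescence intensity read with FRET substrate (2 h, room temperature) after 18 h compound treatment at 37 C.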

[20] = biological target: Glucocorticoid receptor (Homo sapiens) (UniProt P04150); experiment: qHTS assay to identify small molecule antagonists of the glucocorticoid receptor (GR) signaling pathway (AID 720692; active = well fitted inhibition curve with a large enough effect in the signal ratio in the repeat runs, not every such curve was filed as active; the % refers to the signal ratio)
Procedure, shortened: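 Inhibition of dexamethasone-driven (5 nM final) beta-lactamase expression was measured in GRE-reporter HeLa cells over 18 h at 37C. Fluorescence was read after 2 h with the B/G FRET substrate at room temperature.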
% is scaled to controls: 0 for no effect and ±100 for the full control effect.

CC(=O)N[C@@H](CC(C)C)C(=O)O
inactive: Potency [1] | Potency [2] | Potency [3] | Potency [4] | Potency [5] | Potency [6] | outcome [7] | outcome [8] | outcome [9] | outcome [10] | outcome [11] | outcome [12] | outcome [13] | outcome [14] | outcome [15] | outcome [16] | outcome [17]

CCCCCCCCCC/C=C/C#N
inactive: Potency [1] | Potency [2] | Potency [3] | Potency [4] | Potency [5] | Potency [6] | outcome [7] | outcome [8] | outcome [9] | outcome [10] | outcome [18] | outcome [12] | outcome [13] | outcome [14] | outcome [15] | outcome [16] | outcome [17]

Cc1ccc([N+](=O)[O-])cc1Cl
inactive: Potency [1] | Potency [2] | Potency [3] | Potency [4] | Potency [5] | outcome [7] | outcome [8] | outcome [9] | outcome [10] | outcome [18] | outcome [11] | outcome [12] | outcome [13] | outcome [14] | outcome [16] | outcome [17] | Potency [19] | Potency [20]

CCCC1CCC(=O)O1 (centres undefined)
inactive: Potency [1] | Potency [2] | Potency [3] | Potency [4] | Potency [5] | Potency [6] | outcome [7] | outcome [8] | outcome [9] | outcome [10] | outcome [11] | outcome [12] | outcome [13] | outcome [14] | outcome [15] | outcome [16] | outcome [17] | Potency [19] | Potency [20]

COC(=O)c1ccc2cc(C(=O)OC)ccc2c1
inactive: Potency [1] | Potency [2] | Potency [3] | Potency [4] | Potency [5] | fluorescence, relative to Rose Bengal [7] 0.064% [at 18.6 µM] | fluorescence, % of fluorescein control [8] -0.0327% [at 18.6 µM] | fluorescence, % of triamterene [9] -0.0093% [at 18.6 µM] | fluorescence, % of fluorescent control [10] 0.496% [at 18.6 µM] | fluorescence, % of fluorescein [18] -0.0047% [at 18.6 µM] | fluorescence, % of fluorescent control [11] -0.109% [at 18.6 µM] | activity change [12] -0.0115% [at 18.6 µM] | fluorescence, % of fluorescent control [13] 0.0914% [at 18.6 µM] | fluorescence, % of Rose Bengal [14] 0.0402% [at 18.6 µM] | fluorescence, % of fluorescent control [15] -0.114% [at 18.6 µM] | fluorescence, % of fluorescein control [16] -0.0122% [at 18.6 µM] | fluorescence, % of fluorescent control [17] 0.0678% [at 18.6 µM] | Potency [19] | Potency [20]

CCc1cc(Cl)c(OC)c(C(=O)NC[C@@H]2CCCN2CC)c1O
inactive: Potency [1] | Potency [2] | Potency [3] | Potency [4] | Potency [5] | outcome [7] | outcome [8] | outcome [9] | outcome [10] | outcome [18] | outcome [11] | outcome [12] | outcome [13] | outcome [14] | outcome [15] | outcome [16] | outcome [17] | Potency [19] | Potency [20]

Reference: PubChem BioAssay (Tox21)
